Reference: PubChem BioAssay AID1159580 (chemical genetic matrix, 2015)
Values joined by “and” are separate entries in the source; they are usually repeats but may differ in a detail not shown here. Equal values may be shown once. About 2,000 (36%) of roughly 5,500 compounds were called active. Inconclusive results (about 18%) are left out. Rule as the data show it: active = normalized growth mostly below about 0.91 (no sharp cut-off); inconclusive = no clear call, values can overlap the other calls; inactive = mostly above about 0.92. The list shows a part of the results. A structure can be active in one record and inactive in another.

Assay: chemical genetic growth profiling, strain panel (AID 1159580);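 also: tested at 20 µM; growth read once vehicle control cultures reached saturation at 30 °C; 1 = growth at the plate median or of vehicle wells; lower values mean less growth of the strain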
Details: S. cerevisiae deletion strains, growth OD

Measured: normalized growth

Cc1ccc(Cl)c(Nc2ccccc2C(=O)O)c1Cl
0.879 (active) and 0.942 (inactive): locus YDR150W, strain NUM1, stronger effect = lower value
0.664 (active) and 0.986 (inactive): locus YJL095W, strain BCK1, stronger effect = lower value
inactive: locus YAL013W, strain DEP1, stronger effect = lower value 0.938 | locus YAL021C, strain ccr4, stronger effect = lower value 0.917 | locus YAL040C, strain CLN3, stronger effect = lower value 0.916 | locus YBR021W, strain FUR4, stronger effect = lower value 0.954 | locus YCL061C, strain MRC1 (second series), stronger effect = lower value 0.965 | locus YDL035C, strain GPR1, stronger effect = lower value 0.939 | locus YDL074C, strain BRE1, stronger effect = lower value 0.799 | locus YDL101C, strain DUN1, stronger effect = lower value 0.957 | locus YDL185W, strain tfp1, stronger effect = lower value 0.953 | locus YDR069C, strain doa4, stronger effect = lower value 0.928 | locus YDR195W, strain ref2 1.11 | locus YDR363W, strain ESC2, stronger effect = lower value 0.985 | locus YER002W, strain NOP16, stronger effect = lower value 0.926 | locus YER167W, strain BCK2, stronger effect = lower value 0.905 | locus YFR010W, strain ubp6, stronger effect = lower value 0.931 | locus YGL078C, strain dbp3, stronger effect = lower value 0.969 | locus YGL240W, strain doc1, stronger effect = lower value 0.91 | locus YGL248W, strain PDE1, stronger effect = lower value 0.899 | locus YGR078C, strain PAC10, stronger effect = lower value 0.926 | locus YGR229C, strain SMI1, stronger effect = lower value 0.841 | locus YGR252W, strain gcn5, stronger effect = lower value 0.834 | locus YHR079C, strain IRE1, stronger effect = lower value 1.03 | locus YIL066C, strain RNR3, stronger effect = lower value 0.881 | locus YIL073C, strain SPO22, stronger effect = lower value 0.735 | locus YIL125W, strain kgd1, stronger effect = lower value 0.981 | locus YJL115W, strain asf1, stronger effect = lower value 0.934 | locus YJL187C, strain SWE1 (second series), stronger effect = lower value 0.897 | locus YJR043C, strain POL32, stronger effect = lower value 0.956
0.901 (active) and 0.983 (inactive): locus YHR030C, strain SLT2, stronger effect = lower value
active: locus YAL026C, strain drs2, stronger effect = lower value 0.787 | locus YAL030W, strain snc1, stronger effect = lower value 0.876 | locus YBL061C, strain skt5, stronger effect = lower value 0.884 | locus YBR009C, strain hhf1, stronger effect = lower value 0.856 | locus YBR023C, strain chs3, stronger effect = lower value 0.852 | locus YBR171W, strain sec66, stronger effect = lower value 0.817 | locus YBR229C, strain ROT2, stronger effect = lower value 0.884 | locus YBR231C, strain swc5, stronger effect = lower value 0.885 | locus YBR279W, strain paf1, stronger effect = lower value 0.867 | locus YCL011C, strain gbp2, stronger effect = lower value 0.852 | locus YCL016C, strain dcc1, stronger effect = lower value 0.818 | locus YCL029C, strain bik1, stronger effect = lower value 0.887 | locus YCL061C, strain MRC1, stronger effect = lower value 0.891 | locus YCL069W, strain vba3, stronger effect = lower value 0.866 | locus YCR088W, strain abp1, stronger effect = lower value 0.876 | locus YDL005C, strain med2, stronger effect = lower value 0.895 | locus YDL040C, strain nat1, stronger effect = lower value 0.894 | locus YDL192W, strain arf1, stronger effect = lower value 0.824 | locus YDR001C, strain nth1, stronger effect = lower value 0.871 | locus YDR101C, strain arx1, stronger effect = lower value 0.906 | locus YDR137W, strain rgp1, stronger effect = lower value 0.455 | locus YDR159W, strain sac3, stronger effect = lower value 0.766 | locus YDR162C, strain NBP2, stronger effect = lower value 0.794 | locus YDR297W, strain sur2, stronger effect = lower value 0.908 | locus YDR318W, strain mcm21, stronger effect = lower value 0.83 | locus YDR334W, strain swr1, stronger effect = lower value 0.879 | locus YDR335W, strain msn5, stronger effect = lower value 0.896 | locus YDR388W, stronger effect = lower value 0.87 | locus YDR392W, strain spt3, stronger effect = lower value 0.188 | locus YDR502C, strain sam2, stronger effect = lower value 0.835 | locus YEL003W, strain gim4, stronger effect = lower value 0.904 | locus YEL037C, strain rad23, stronger effect = lower value 0.901 | locus YEL061C, strain CIN8 (second series), stronger effect = lower value 0.885 | locus YEL061C, strain CIN8, stronger effect = lower value 0.888 | locus YER015W, strain faa2, stronger effect = lower value 0.926 | locus YER016W, strain bim1, stronger effect = lower value 0.91 | locus YER110C, stronger effect = lower value 0.866 | locus YER111C, strain swi4, stronger effect = lower value 0.876 | locus YER155C, strain BEM2 (second series), stronger effect = lower value 0.644 | locus YER155C, strain BEM2, stronger effect = lower value 0.839 | locus YGL086W, strain mad1, stronger effect = lower value 0.905 | locus YGL167C, strain pmr1, stronger effect = lower value 0.829 | locus YGL173C, strain kem1, stronger effect = lower value 0.85 | locus YGL227W, strain vid30, stronger effect = lower value 0.906 | locus YGL253W, strain hxk2, stronger effect = lower value 0.81 | locus YGR135W, strain pre9, stronger effect = lower value 0.795 | locus YHR013C, strain ard1, stronger effect = lower value 0.793 | locus YHR027C, strain rpn1, stronger effect = lower value 0.903 | locus YHR079C, strain IRE1 (second series), stronger effect = lower value 0.876 | locus YHR094C, strain hxt1, stronger effect = lower value 0.869 | locus YHR129C, strain ARP1, stronger effect = lower value 0.91 | locus YHR142W, strain chs7, stronger effect = lower value 0.737 | locus YHR200W, strain rpn10, stronger effect = lower value 0.882 | locus YIR030C, strain dcg1, stronger effect = lower value 0.868 | locus YJL092W, strain hpr5, stronger effect = lower value 0.872 | locus YJL095W, strain BCK1 (second series), stronger effect = lower value 0.822 | locus YJL129C, strain trk1, stronger effect = lower value 0.644 | locus YJL134W, strain LCB3, stronger effect = lower value 0.906 | locus YJL154C, strain vps35, stronger effect = lower value 0.891 | locus YJL164C, strain tpk1, stronger effect = lower value 0.866 | locus YJL166W, strain qcr8, stronger effect = lower value 0.864 | locus YJL168C, strain set2, stronger effect = lower value 0.892 | locus YJL187C, strain SWE1, stronger effect = lower value 0.891
